The values that follow come from PubChem BioAssay (Tox21).

Values joined by “and” are separate entries in the source; they are usually repeats but may differ in a detail not shown here. Equal values may be shown once. Results filed as inconclusive are left out. Where a call stands in place of a potency, no number is given. Active and inactive are the calls of the source. The call rests on the fitted dose curve; in most records, active means well fitted cell-killing curve with a large enough effect in the repeat runs; inconclusive means weak or mixed curves, or effect the other way; inactive means no such curve, though single readings can be large or run the other way.
Potency means the concentration at half of the fitted maximal effect.

A short description of the experiment: qHTS assay for identifying genotoxic compounds that show differential cytotoxicity against isogenic chicken DT40 cell lines with known DNA damage response pathways - Rev3 mutant cell line (AID 743014). Further: nearly all actives have a fitted effect of over 55% in size. The settings on record: chicken DT40 Rev3-/- viability, CellTiter-Glo, 40 h; series mostly up to 68.4 µM. For orientation: qHTS replaces the single test concentration by a dilution series.
Consider `CS(=O)(=O)OCC(O)C(O)COS(C)(=O)=O` (configuration not stated), for which the Potency is 1.33 µM (active). The same measure for `CCC(Cc1c(I)cc(I)c(O)c1I)C(=O)O` (configuration not stated): “inactive”.

For `CC(=O)[C@]1(O)Cc2c(O)c3c(c(O)c2[C@@H](O[C@H]2C[C@H](N)[C@H](O)[C@H](C)O2)C1)C(=O)c1c(O)cccc1C3=O`, the Potency is 0.0188 µM (active).

Turning to `CC(CN(C)C)CN1c2ccccc2S(=O)(=O)c2ccccc21` (configuration not stated), the Potency result is “inactive”. For the compound `O=C1NC(=O)[C@H]2[C@@H]1[C@@H]1C=C[C@H]2C1`, the Potency result was “inactive”. The same measure for `S=C=Nc1ccc(N=C=S)cc1`: “inactive”; for `N[C@H](CCC(=O)O)C(=O)O`: “inactive”.

On to `CCC(C)[C@H]1O[C@]2(C=C[C@@H]1C)C[C@@H]1C[C@@H](C/C=C(\C)[C@@H](O[C@H]3C[C@H](OC)[C@@H](O[C@H]4C[C@H](OC)[C@H](NC(C)=O)[C@H](C)O4)[C@H](C)O3)[C@@H](C)/C=C/C=C3\CO[C@@H]4[C@H](O)C(C)=C[C@@H](C(=O)O1)[C@]34O)O2` (some centres not stated), for which the Potency was 1.33 µM (active) and 2.98 µM (active). For `CN1CCCC(CN2c3ccccc3Sc3ccccc32)C1` (configuration not stated), the Potency was 8.41 µM (active). The entry for `CCCC(=O)Nc1ncnc2c1ncn2[C@@H]1O[C@@H]2COP(=O)(O)O[C@H]2[C@H]1OC(=O)CCC` is “inactive”; for `CC(=C\c1ccccc1)/C=C1/SC(=S)N(CC(=O)O)C1=O` it is “inactive”; for `O=P(O)(O)OC[C@H]1O[C@](O)(COP(=O)(O)O)[C@@H](O)[C@@H]1O` it is “inactive”. The same measure for `COc1cc2c(cc1OC)[C@@H](c1ccccc1)CN(C)CC2`: “inactive”. The same measure for `CCN(CC)CCC(=O)N1c2ccccc2Sc2ccc(Cl)cc21`: 10.6 µM (active); for `NCCCC[C@H](N)C(=O)O`: “inactive”; for `CCCC(=O)N1CCCN(c2nc(N)c3cc(OC)c(OC)cc3n2)CC1`: “inactive”.

As to `CCN1C(=O)NC(c2ccccc2)C1=O` (configuration not stated), the Potency entry is “inactive”. On to `CCN(CC)CCC(=O)N1c2ccccc2Sc2ccc(C(F)(F)F)cc21`, for which the Potency was 10.6 µM (active). The same measure for `CCOC(=O)[C@@H](N)CS`: “inactive”; for `C[Se]CCC(N)C(=O)O` (configuration not stated): “inactive”; for `O=[n+]1ccn([O-])c2ccccc21`: “inactive”. The entry for `CCCOc1cc(N)ccc1C(=O)OCCN(CC)CC` is “inactive”; for `NC(=O)Oc1ccc(Cc2ccccc2)cc1` it is “inactive”; for `CC(C)CCC[C@@H](C)[C@H]1CC(=O)C2=C3CC[C@H]4C[C@@H](O)CC[C@]4(C)[C@H]3CC[C@@]21C` it is 0.298 µM (active). The same measure for `CC1C(=O)CC2C3(C)CCC2(C(C)C(=O)O)C(=O)C13` (configuration not stated): “inactive”. `CN(C)CCC=C1c2ccccc2C(C)(C)c2ccccc21`: the Potency is 13.3 µM (active).

Turning to `CCC(CN)CC(C)CCNCC(O)CNCC(C)CC(CC)CN` (configuration not stated), the Potency result is “inactive”. The figure for `C[C@H]1[C@@H](OC(=O)CCC(=O)O)O[C@@H]2OC3(C)CC[C@H]4[C@H](C)CC[C@@H]1[C@@]24OO3` is 0.188 µM (active); for `O=C(/C=C/c1cccc(F)c1)NC1CC1` it is “inactive”; for `OCC(O)COc1ccc(Cl)cc1` (configuration not stated) it is “inactive”.

On to `CCC(=O)c1ccc2c(c1)N(CCCN1CCN(CCO)CC1)c1ccccc1S2`, for which the Potency was 2.66 µM (active). The entry for `O=P(O)(O)C(Sc1ccc(Cl)cc1)P(=O)(O)O` is “inactive”; for `C[C@@H](O)[C@H]1C(=O)N2C(C(=O)[O-])=C(SC3Cn4cnc[n+]4C3)[C@H](C)[C@H]12` (some centres not stated) it is “inactive”; for `CC(C)(C)C1(O)CCN2CC3c4ccccc4CCc4cccc(c43)C2C1` (configuration not stated) it is 11.9 µM (active). In the case of `N[C@@H](C(=O)N[C@@H]1C(=O)N2C(C(=O)O)=C(CSc3cn[nH]n3)CS[C@H]12)c1ccc(O)cc1`, the Potency result is “inactive”.

In the case of `C#C[C@]1(O)CC[C@H]2[C@@H]3CCC4=C/C(=N/O)CC[C@@H]4[C@H]3CC[C@@]21CC`, the Potency was 23.7 µM (active). The same measure for `CCOC(=O)CN[C@@H](C(=O)N1CC[C@H]1C(=O)NCc1ccc(/C(N)=N/O)cc1)C1CCCCC1`: “inactive”.
